# The supplement of paper PMC6555819
# What was measured:
# Test in all cases: PBM binding z-score (relative to random genomic background probes); higher = stronger binding; sequences stand for … in GC…GCGATTGACAGCGTAGAATGAAGG
# [1] = system: FXR:RXRa (NR concentration 270 nM, RXRa partner concentration 90 nM)
# How it was run: (§1)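 Regression normalization was applied to scanned fluorescence from custom Agilent 4×180K protein-binding microarrays. Before scanning, arrays were incubated 1 h with ligand-free nuclear receptor dimers, and binding was detected with antibodies against each partner (one per run). Binding z-scores use the random background probes as reference.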
# [2] = system: LXRa:RXRa (NR concentration 270 nM, RXRa partner concentration 90 nM)
# How it was run: as §1
# [3] = system: LXRa homodimer (NR concentration 270 nM)
# How it was run: as §1
# [4] = system: LXRb:RXRa (NR concentration 270 nM, RXRa partner concentration 90 nM)
# How it was run: as §1
# [5] = system: LXRb homodimer (NR concentration 270 nM)
# How it was run: as §1
# [6] = system: PPARa:RXRa (NR concentration 270 nM, RXRa partner concentration 90 nM)
# How it was run: as §1
# [7] = system: PPARg:RXRa (NR concentration 180 nM, RXRa partner concentration 90 nM)
# How it was run: as §1
# [8] = system: PPARg:RXRa 270nM:90nM, anti-RXR (NR concentration 270 nM, RXRa partner concentration 90 nM)
# How it was run: as §1
# [9] = system: PPARg:RXRa 30nM:10nM, anti-RXR (NR concentration 30 nM, RXRa partner concentration 10 nM)
# How it was run: as §1
# [10] = system: PPARg:RXRa 90nM:30nM, anti-RXR (NR concentration 90 nM, RXRa partner concentration 30 nM)
# How it was run: as §1
# [11] = system: PPARg:RXRa DBDmut IVT, anti-RXR (DBD mutation: RXRa K156A/R161A, NR concentration 270 nM, RXRa partner concentration 90 nM)
# How it was run: as §1
# [12] = system: PPARg:RXRa IVT, anti-PPARg (NR concentration 270 nM, RXRa partner concentration 90 nM)
# How it was run: as §1
# [13] = system: PPARg DBDmut:RXRa IVT, anti-PPARg (DBD mutation: PPARg1 K132A/R137A, NR concentration 270 nM, RXRa partner concentration 90 nM)
# How it was run: as §1
# [14] = system: PPARg DBDmut IVT, anti-PPARg (DBD mutation: PPARg1 K132A/R137A, NR concentration 270 nM)
# How it was run: as §1
# [15] = system: PPARg homodimer (NR concentration 180 nM)
# How it was run: as §1
# [16] = system: PXR homodimer (NR concentration 270 nM)
# How it was run: as §1
# [17] = system: RARa:RXR (NR concentration 270 nM, RXRa partner concentration 90 nM)
# How it was run: as §1
# [18] = system: RARa homodimer (NR concentration 270 nM)
# How it was run: as §1
# [19] = system: RARb:RXRa (NR concentration 270 nM, RXRa partner concentration 90 nM)
# How it was run: as §1
Sequence,PBM binding z-score [1],PBM binding z-score [2],PBM binding z-score [3],PBM binding z-score [4],PBM binding z-score [5],PBM binding z-score [6],PBM binding z-score [7],PBM binding z-score [8],PBM binding z-score [9],PBM binding z-score [10],PBM binding z-score [11],PBM binding z-score [12],PBM binding z-score [13],PBM binding z-score [14],PBM binding z-score [15],PBM binding z-score [16],PBM binding z-score [17],PBM binding z-score [18],PBM binding z-score [19]
CTCGAAAGGTCGGTTGAGGTCAGTATACGGATAA,5.06,5.23,1.74,3.81,0.351,3.83,1.26,2.17,0.448,1.75,-0.211,1.36,0.0267,0.122,3.1,2.85,4.9,1.04,4.13
AGTCAAAGTTCTTCTAGGTAACGTAAGATATGCT,0.261,-0.366,0.0883,-0.0374,0.0414,0.304,0.844,1.16,0.354,0.549,0.515,1.89,0.999,1.12,0.188,0.42,0.106,0.636,0.948
AATACAGGGTCACTTGGCCAGAGTAGGTACGAAT,6.52,5.13,1.39,4.27,1.54,5.49,5.84,5.4,2.24,4.19,2.55,4.18,1.56,1.27,1.58,0.166,4.1,0.292,4.23
CCTTACGGGTCAAGGTTATCGCACGGGTGGTACG,6.04,3.62,0.367,2.95,0.18,5.07,4.85,5.31,2.29,3.7,2.42,3.71,0.643,-0.085,2.19,0.106,4.53,0.512,4.2
ATATGTAGGTCAGCTGGGGTCATTCAGACTAGGC,6.69,6.41,5.01,5.39,1.51,6.15,9,7.13,5.31,7.16,8.08,8.21,5.33,2.2,4.29,5.2,6.74,1.6,4.57
CGTCTAAGGTCAAAGGTCAGTGAAGAGATGACGG,8.79,7.27,4.41,6.95,2.67,7.45,11,8.6,8.75,10.3,4.71,5.84,0.729,0.828,5.87,2.61,8.98,4,6.07
AGAACGAGGGCAATGAGTTCATAGCACGGGTGGC,1.78,2.26,1.48,1.11,-0.445,2.83,2.16,1.57,0.0417,0.912,3.4,3.12,0.564,0.148,0.482,15.2,2.56,0.017,2.79
AATACAGGGTCATTAGGCCAGAGTAGGTACGAAT,7.31,5.48,2.17,4.27,1.52,5.58,6.71,5.91,2.62,4.89,3.37,4.54,1.38,0.677,2.55,0.493,4.48,1.06,4.04
ATACCAAGGTGATCGTGAGTTCGTTGATACTAAC,0.706,0.653,0.426,0.294,-0.366,0.602,0.328,-0.00894,0.101,-0.0417,0.668,0.994,-0.0501,0.822,0.422,3.19,0.619,0.465,0.462
CTTTACGGGTCAAGGTTATAGCACGGGTGGTACG,5.72,4.66,1.01,3.35,0.665,5.26,5.26,5.41,2.59,4.51,3.74,4.39,1.72,1.23,2.84,0.731,4.6,0.604,4.17
GCTTACGGGTGAAAGGTTATAGCATGAATAGAAT,2.96,2.79,0.142,3,-0.294,5.7,9.88,8.08,7.78,8.71,3.24,4.67,0.644,0.4,1.72,0.0936,4.93,0.6,2.14
CCGTACGGGTCAAGGTTATAGCACGGGTGGTACG,5.23,3.78,-0.221,3.11,-0.132,4.76,4.03,4.28,1.2,2.77,0.0598,2.11,-0.559,-1.41,1.37,0.0308,4.49,-0.0555,4.09
GATAAAGGGTCAGCTAGAGGCCAGAGTATGGAAA,5.39,3.97,0.0664,3.27,0.0558,5.06,4.3,4.76,2.03,3.31,2.27,2.89,0.542,-0.0188,3.27,-0.0592,4.78,1.02,5.21
CAAACTAGGTCACCGGGAGGTCAAAGTCCGCATG,6.46,6.26,6.39,5.87,1.73,6.17,9.53,8,6.05,8.25,8.47,9.02,1.69,0.534,6.45,4.09,7.76,3.15,5.16
AATACAGGGTCACTGGGCCAGAGTAGGTACGAAT,6.75,5.6,1.01,4.21,0.418,6.23,8.71,6.98,3.69,5.91,4.06,5.96,1.16,2.2,3.2,0.0493,4.88,1.05,4.3
